Calls of active or inactive are those of the source. The calls were made as follows: active = hit-call score of the fitted dose curve at least 0.9, where 1 is the maximum; inactive = score below 0.9.

Conditions in all cases: mRNA level, 48 h; actives raise or lower the signal
Read-out in experiment [1]: Cyclin Dependent Kinase Inhibitor 1A (CDKN1A), CDKN1A (gene 1026)
In words: LTEA_HepaRG_CDKN1A: Life Technologies and Expression Analysis (LTEA) Assay for Cyclin Dependent Kinase Inhibitor 1A (CDKN1A) using HepaRG (AID 2283450). Put shortly: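 Differentiated HepaRG cells in serum-free induction medium, exposed 48 h in duplicate to eight half-log concentrations up to 100 uM in 0.5% DMSO. mRNA measured by TaqMan qRT-PCR, normalized to ACTB, GAPDH, POLR2A; bidirectional fit versus DMSO.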

Read-out in experiment [2]: Cyclin D1 (CCND1), CCND1 (gene 595)
The experiment is described as follows: LTEA_HepaRG_CCND1: Life Technologies and Expression Analysis (LTEA) Assay for Cyclin D1 (CCND1) using HepaRG (AID 2283451). Put shortly:
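Differentiated HepaRG cells exposed 48 h in serum-free induction medium to eight half-log concentrations from 100 uM top, 0.5% DMSO, duplicates. CCND1 mRNA measured by Fluidigm TaqMan qRT-PCR, normalised to ACTB, GAPDH, POLR2A; bidirectional fit.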

Read-out in experiment [3]: flavin-containing dimethylaniline monooxygenases 3 (FMO3), FMO3 (gene 2328)
In words: LTEA_HepaRG_FMO3: Life Technologies and Expression Analysis (LTEA) Assay for flavin-containing dimethylaniline monooxygenases 3 (FMO3) using HepaRG (AID 2283453).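 As to AC50: FMO3 transcript by TaqMan qRT-PCR normalized to ACTB GAPDH and POLR2A.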 In short, it runs like this:
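HepaRG, 48 h exposure, 8-pt half-log series from 100 uM, 0.5% DMSO vehicle, duplicates; FMO3 transcript by Fluidigm TaqMan qRT-PCR, housekeeping-normalized; gain/loss fit vs DMSO.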

Read-out in experiment [4]: Cytochrome P450 (CYP1A1), CYP1A1 (gene 1543)
In words: LTEA_HepaRG_CYP1A1: Life Technologies and Expression Analysis (LTEA) Assay for Cytochrome P450 (CYP1A1) using HepaRG (AID 2283454). In short, it runs like this: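 Differentiated human HepaRG cells, after 48 h plating, exposed in duplicate for 48 h in serum-free induction medium to 8 half-log concentrations up to 100 uM in 0.5% DMSO. CYP1A1 mRNA by qRT-PCR, normalized to ACTB/GAPDH/POLR2A; bidirectional fit versus DMSO.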

Read-out in experiment [5]: CFLAR gene, CFLAR (gene 8837)
In words: LTEA_HepaRG_CFLAR: Life Technologies and Expression Analysis (LTEA) Assay for CFLAR gene using HepaRG (AID 2283455). Put shortly:
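HepaRG cells were plated for 48 h, switched to serum-free induction medium, then exposed in duplicate for 48 h to 8 concentrations (top 100 uM, half-log steps, 0.5% DMSO). CFLAR mRNA was measured by qRT-PCR, normalized to ACTB, GAPDH and POLR2A.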

Read-out in experiment [6]: Forkhead box O1 (FOXO1), FOXO1 (gene 2308)
The experiment is described as follows: LTEA_HepaRG_FOXO1: Life Technologies and Expression Analysis (LTEA) Assay for Forkhead box O1 (FOXO1) using HepaRG (AID 2283456). In short, it runs like this:
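Differentiated human HepaRG cells in serum-free induction medium were exposed in duplicate for 48 h to eight half-log concentrations (top 100 uM, 0.5% DMSO). FOXO1 mRNA was measured by TaqMan qRT-PCR, normalised to ACTB, GAPDH and POLR2A, and fitted bidirectionally against DMSO.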

Read-out in experiment [7]: growth arrest and DNA damage 45 (GADD45A), GADD45A (gene 1647)
In words: LTEA_HepaRG_GADD45A: Life Technologies and Expression Analysis (LTEA) Assay for growth arrest and DNA damage 45 (GADD45A) using HepaRG (AID 2283458). In short, it runs like this: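 Differentiated HepaRG cells were exposed in duplicate for 48 h in serum-free induction medium to 8-point half-log concentrations up to 100 uM in 0.5% DMSO. GADD45A mRNA was measured by TaqMan qRT-PCR, normalized to ACTB, GAPDH and POLR2A, with bidirectional fitting versus DMSO.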

Read-out in experiment [8]: Forkhead box O3 (FOXO3), FOXO3 (gene 2309)
The experiment is described as follows: LTEA_HepaRG_FOXO3: Life Technologies and Expression Analysis (LTEA) Assay for Forkhead box O3 (FOXO3) using HepaRG (AID 2283459). In short, it runs like this:
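Differentiated human HepaRG cells in serum-free induction medium were exposed in duplicate for 48 h to eight half-log concentrations up to 100 uM in 0.5% DMSO. FOXO3 mRNA was quantified by qRT-PCR, normalized to ACTB, GAPDH and POLR2A, with bidirectional fitting versus DMSO.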

Read-out in experiment [9]: ABC Transporter (ABCB1), ABCB1 (gene 5243)
In words: LTEA_HepaRG_ABCB1: Life Technologies and Expression Analysis (LTEA) Assay for ABC Transporter (ABCB1) using HepaRG (AID 2283460). In short, it runs like this:
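Differentiated human HepaRG cells, plated 48 h then switched to serum-free induction medium, were exposed in duplicate to eight half-log concentrations up to 100 uM in 0.5% DMSO for 48 h. ABCB1 mRNA was measured by TaqMan qRT-PCR, normalized to ACTB/GAPDH/POLR2A.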

Read-out in experiment [10]: growth arrest and DNA damage 45 (GADD45B), GADD45B (gene 4616)
In words: LTEA_HepaRG_GADD45B: Life Technologies and Expression Analysis (LTEA) Assay for growth arrest and DNA damage 45 (GADD45B) using HepaRG (AID 2283461). Put shortly:
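Differentiated human HepaRG cells in serum-free induction medium exposed 48 h in duplicate to eight concentrations, top 100 uM, half-log steps, 0.5% DMSO. GADD45B mRNA by TaqMan qRT-PCR, normalized to ACTB, GAPDH, POLR2A; bidirectional fit versus DMSO.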

Read-out in experiment [11]: ABC Transporter (ABCC3), ABCC3 (gene 8714)
The experiment is described as follows: LTEA_HepaRG_ABCC3: Life Technologies and Expression Analysis (LTEA) Assay for ABC Transporter (ABCC3) using HepaRG (AID 2283462). Put shortly:
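Differentiated human HepaRG cells exposed 48 h in serum-free induction medium, 0.5% DMSO vehicle, 8-point half-log series to 100 uM in duplicate. ABCC3 mRNA by qRT-PCR, normalised to ACTB, GAPDH, POLR2A; bidirectional fit vs DMSO.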

Read-out in experiment [12]: ABC Transporter (ABCB11), ABCB11 (gene 8647)
The experiment is described as follows: LTEA_HepaRG_ABCB11: Life Technologies and Expression Analysis (LTEA) Assay for ABC Transporter (ABCB11) using HepaRG (AID 2283463). In short, it runs like this:
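Differentiated human HepaRG cells were exposed for 48 h in serum-free induction medium to eight half-log concentrations up to 100 uM in 0.5% DMSO. ABCB11 mRNA was quantified by qRT-PCR, normalized to ACTB, GAPDH and POLR2A, and fitted bidirectionally versus DMSO.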

Read-out in experiment [13]: ABC Transporter (ABCC2), ABCC2 (gene 1244)
The experiment is described as follows: LTEA_HepaRG_ABCC2: Life Technologies and Expression Analysis (LTEA) Assay for ABC Transporter (ABCC2) using HepaRG (AID 2283464). In short, it runs like this:
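Differentiated HepaRG cells in serum-free induction medium exposed 48 h to eight half-log concentrations up to 100 uM, 0.5% DMSO, in duplicate. ABCC2 mRNA measured by qRT-PCR (TaqMan, Fluidigm), normalized to ACTB, GAPDH and POLR2A. Fitted in both directions against DMSO.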

Read-out in experiment [14]: Broad substrate specificity ATP-binding cassette transporter ABCG2 (Homo sapiens) (UniProt Q9UNQ0)
The experiment is described as follows: LTEA_HepaRG_ABCG2: Life Technologies and Expression Analysis (LTEA) Assay for ABC Transporter (ABCG2) using HepaRG (AID 2283465). Put shortly: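 Differentiated HepaRG cells in serum-free induction medium were exposed for 48 h, in duplicate, to eight half-log concentrations up to 100 uM in 0.5% DMSO. ABCG2 mRNA was measured by TaqMan qRT-PCR, normalized to ACTB, GAPDH and POLR2A, and fitted bidirectionally versus DMSO.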

Read-out in experiment [15]: ATP-citrate lyase (ACLY), ACLY (gene 47)
The experiment is described as follows: LTEA_HepaRG_ACLY: Life Technologies and Expression Analysis (LTEA) Assay for ATP-citrate lyase (ACLY) using HepaRG (AID 2283466). Put shortly:
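Differentiated human HepaRG cells in serum-free induction medium exposed 48 h, in duplicate, to eight half-log concentrations from 100 uM top in 0.5% DMSO; ACLY mRNA measured by qRT-PCR, normalized to ACTB, GAPDH, POLR2A, fitted bidirectionally versus DMSO.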

Read-out in experiment [16]: Alkaline Phosphatase, Placental (ALPP) gene, ALPP (gene 250)
In words: LTEA_HepaRG_ALPP: Life Technologies and Expression Analysis (LTEA) Assay for Alkaline Phosphatase, Placental (ALPP) gene using HepaRG (AID 2283468). In short, it runs like this: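 HepaRG cells plated 48 h, then exposed in duplicate for 48 h in serum-free induction medium to 8-point half-log series from 100 uM in 0.5% DMSO. ALPP mRNA by TaqMan qRT-PCR, normalized to ACTB/GAPDH/POLR2A; bidirectional fit versus DMSO.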

Read-out in experiment [17]: Bcl-2 (BAD) gene, BAD (gene 572)
The experiment is described as follows: LTEA_HepaRG_BAD: Life Technologies and Expression Analysis (LTEA) Assay for Bcl-2 (BAD) gene using HepaRG (AID 2283469). In short, it runs like this:
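Differentiated human HepaRG cells in serum-free induction medium were exposed in duplicate for 48 h to eight concentrations (top 100 uM, half-log steps, 0.5% DMSO). BAD mRNA was quantified by qRT-PCR normalised to ACTB, GAPDH and POLR2A, with bidirectional fitting versus DMSO.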

Read-out in experiment [18]: catalase (CAT), CAT (gene 847)
In words: LTEA_HepaRG_CAT: Life Technologies and Expression Analysis (LTEA) Assay for catalase (CAT) using HepaRG (AID 2283452). Put shortly:
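Differentiated HepaRG cells in serum-free induction medium were dosed 48 h in duplicate, eight half-log concentrations from 100 uM in 0.5% DMSO. Transcript measured by TaqMan qRT-PCR, normalised to ACTB/GAPDH/POLR2A, fitted bidirectionally against DMSO.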

Read-out in experiment [19]: Peroxisomal acyl-coenzyme A oxidase 1 (ACOX1) gene, ACOX1 (gene 51)
In words: LTEA_HepaRG_ACOX1: Life Technologies and Expression Analysis (LTEA) Assay for Peroxisomal acyl-coenzyme A oxidase 1 (ACOX1) gene using HepaRG (AID 2283467). In short, it runs like this: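 Differentiated human HepaRG cells were exposed in duplicate for 48 h in serum-free induction medium to eight half-log concentrations up to 100 uM in 0.5% DMSO. ACOX1 mRNA was then quantified by TaqMan qRT-PCR, normalized to ACTB, GAPDH and POLR2A.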

Broad substrate specificity ATP-binding cassette transporter ABCG2 (Homo sapiens), sequence (Q9UNQ0 whole entry, looked up): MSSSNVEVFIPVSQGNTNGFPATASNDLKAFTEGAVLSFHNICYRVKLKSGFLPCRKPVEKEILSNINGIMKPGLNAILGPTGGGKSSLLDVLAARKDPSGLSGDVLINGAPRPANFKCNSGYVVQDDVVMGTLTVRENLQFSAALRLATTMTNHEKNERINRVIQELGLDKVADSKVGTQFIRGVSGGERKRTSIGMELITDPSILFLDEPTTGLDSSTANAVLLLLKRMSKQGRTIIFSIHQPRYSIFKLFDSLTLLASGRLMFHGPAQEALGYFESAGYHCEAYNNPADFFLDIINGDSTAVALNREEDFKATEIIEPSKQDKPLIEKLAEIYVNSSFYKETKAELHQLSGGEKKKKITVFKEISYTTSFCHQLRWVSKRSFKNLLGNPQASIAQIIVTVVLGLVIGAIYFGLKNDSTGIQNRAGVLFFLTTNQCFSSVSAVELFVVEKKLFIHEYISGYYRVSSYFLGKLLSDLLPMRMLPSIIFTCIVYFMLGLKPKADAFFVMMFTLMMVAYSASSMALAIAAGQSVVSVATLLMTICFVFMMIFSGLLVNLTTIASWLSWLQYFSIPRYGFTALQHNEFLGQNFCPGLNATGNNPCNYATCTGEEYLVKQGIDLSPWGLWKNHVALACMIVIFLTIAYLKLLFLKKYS

For `CCOCCOCCO`, the outcome in [1], in experiment [2], in experiment [3], in experiment [4], in experiment [5] and in experiment [6] was inactive. For the same compound, the outcome in [7], in [8], in experiment [9], in experiment [10], in [11] and in [12] was inactive. Also, the outcome in experiment [13], in experiment [14], in experiment [15], in [16] and in experiment [17] was inactive.
Regarding `CC(C)(O)c1ccc(CNC(=O)c2cccnc2Oc2ccc(F)cc2)cc1`, the outcome in experiment [2], in experiment [18], in [3], in experiment [5], in experiment [6] and in experiment [7] was inactive. Further, the outcome in [8], in [9], in experiment [10], in experiment [11], in experiment [12] and in experiment [14] was inactive. Moreover, the call in experiment [15], in experiment [16] and in experiment [17] was inactive. The AC50 in experiment [4] was 67.4 µM (active); in experiment [13], 29.5 µM (active).
For the compound `CC(=O)O[C@]1(C(C)=O)CC[C@H]2[C@@H]3C=C(Cl)C4=CC(=O)[C@@H]5C[C@@H]5[C@]4(C)[C@H]3CC[C@@]21C`, the result in experiment [2], in experiment [4], in experiment [8], in experiment [9], in [10] and in experiment [11] was inactive. Further, the outcome in experiment [12], in experiment [14], in experiment [15] and in experiment [16] was inactive. Moreover, the concentration at half-maximal activity (AC50) in experiment [18] was 50 µM (active); in [3] it was 36.1 µM (active); in experiment [5] it was 50 µM (active); in [6], 50 µM (active); in experiment [7], 50 µM (active); in experiment [13] it was 50 µM (active). In addition, the concentration at half-maximal activity (AC50) in experiment [19] was 29.2 µM (active).

For orientation: AC50 means the concentration at which the activity in the assay is half-maximal.

For the origin of these results see PubChem BioAssay (EPA / NIEHS).
